# Measured values taken from PubChem BioAssay (NCI).
# Values joined by “and” are separate entries in the source; they are usually repeats but may differ in a detail not shown here. Equal values may be shown once. The panel holds about 83,000 compounds, 20% with a hit somewhere; the sample as a whole holds those more often.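 Single-concentration screen, 48 h exposure, 96-well plates. Endpoint: percent growth. Below 10 = active.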 Active and inactive are the calls of the source.
# Experiments:
# Assay in all cases: NCI-60 one-dose screen, 48 h (100 = growth as untreated, 0 = no growth, -100 = all killed)
# Conditions in all cases: 10 µM unless noted
# [1] = tested on: NCI-H23 lung
# [2] = tested on: NCI-H226 lung
# [3] = tested on: NCI-H322M lung
# [4] = tested on: HOP-62 NSCLC
# [5] = tested on: NCI-H460 lung
# [6] = tested on: HOP-92 NSCLC
# [7] = tested on: NCI-H522 lung
# [8] = tested on: A549/ATCC NSCLC
# [9] = tested on: 786-0 renal
# [10] = tested on: COLO 205 colon
# [11] = tested on: DU-145 prostate
# [12] = tested on: K-562 leukemia
# [13] = tested on: MALME-3M melanoma
# [14] = tested on: MDA-MB-231 breast
# [15] = tested on: RXF 393 renal
# [16] = tested on: SF-268 CNS
# [17] = tested on: SF-295 CNS
# [18] = tested on: SF-539 CNS
# [19] = tested on: UACC-257 melanoma
# [20] = tested on: M14 melanoma
Compound,growth [1],growth [2],growth [3],growth [4],growth [5],growth [6],growth [7],growth [8],growth [9],growth [10],growth [11],growth [12],growth [13],growth [14],growth [15],growth [16],growth [17],growth [18],growth [19],growth [20]
O=C(Nc1cccc(-n2ccc3c(NC(=O)c4ccccc4)nccc32)c1)c1ccc(Cl)c(C(F)(F)F)c1,-9.83% (active) and 72.4% (inactive),34.5% (inactive) and 75.3% (inactive),22.6% (inactive) and 79.3% (inactive),-50.5% (active) and 67.7% (inactive),-51.4% (active) and 12.8% (inactive),-13.5% (active),82.8% (inactive),36.8% (inactive),-74.9% (active) and 48% (inactive),-49.7% (active) and 55.7% (inactive),-36% (active) and 61.6% (inactive),2.58% (active) and 27.6% (inactive),-35.4% (active),-11.2% (active) and 81.4% (inactive),-89.4% (active) and 94.8% (inactive),-44.1% (active),-53.7% (active) and 38.4% (inactive),-66% (active) and 52.8% (inactive),65.2% (inactive),-29.6% (active) and 64% (inactive)
O=[N+]([O-])c1ccc(Oc2ccccc2)cc1,95.7% (inactive) and 105% (inactive),103% (inactive),104% (inactive) and 111% (inactive),106% (inactive) and 95.9% (inactive),103% (inactive) and 102% (inactive),48.8% (inactive) and 77.1% (inactive),108% (inactive) and 103% (inactive),104% (inactive) and 89.5% (inactive),103% (inactive) and 106% (inactive),109% (inactive) and 110% (inactive),117% (inactive) and 127% (inactive),118% (inactive) and 123% (inactive),106% (inactive) and 124% (inactive),109% (inactive) and 136% (inactive),117% (inactive) and 118% (inactive),106% (inactive) and 99.4% (inactive),95.4% (inactive) and 121% (inactive),104% (inactive) and 98.1% (inactive),108% (inactive) and 91.7% (inactive),98.6% (inactive) and 108% (inactive)
CN1C(=O)C(N=Nc2ccc([N+](=O)[O-])cc2)SC1=S (configuration not stated),64.1% (inactive) and 43.7% (inactive),80.9% (inactive) and 70.3% (inactive),62.2% (inactive) and 71.8% (inactive),41.1% (inactive) and 53.7% (inactive),37.7% (inactive) and 45.3% (inactive),61.2% (inactive) and 62.9% (inactive),52.9% (inactive) and 68.1% (inactive),71% (inactive) and 76.3% (inactive),70.2% (inactive) and 75.1% (inactive),67% (inactive) and 74.4% (inactive),90.7% (inactive) and 89.2% (inactive),43.1% (inactive),80.1% (inactive) and 99.9% (inactive),76.7% (inactive) and 87% (inactive),80% (inactive) and 94.2% (inactive),65.2% (inactive) and 67.6% (inactive),185% (inactive) and 46.3% (inactive),67.2% (inactive) and 68.2% (inactive),76.3% (inactive) and 84.2% (inactive),59.6% (inactive) and 59.5% (inactive)
OC(CSc1ccccc1)CN1CCN(c2cccc(Cl)c2)CC1 (configuration not stated),104% (inactive) and 96.6% (inactive),91.4% (inactive) and 89.5% (inactive),108% (inactive) and 102% (inactive),107% (inactive) and 102% (inactive),114% (inactive) and 109% (inactive),82% (inactive) and 83.2% (inactive),104% (inactive) and 83.7% (inactive),101% (inactive) and 98.4% (inactive),94.8% (inactive) and 105% (inactive),105% (inactive) and 99.9% (inactive),116% (inactive) and 105% (inactive),84% (inactive) and 97% (inactive),–,96.6% (inactive) and 96.3% (inactive),106% (inactive) and 93.8% (inactive),100% (inactive) and 99.1% (inactive),110% (inactive) and 105% (inactive),113% (inactive) and 105% (inactive),93.6% (inactive) and 95% (inactive),100% (inactive) and 93.8% (inactive)
OCCN1CCN(CCCN2c3ccccc3Sc3ccc(Cl)cc32)CC1,66.4% (inactive) and 80.2% (inactive),96% (inactive) and 110% (inactive),64.2% (inactive) and 77.5% (inactive),61.4% (inactive) and 93.4% (inactive),64.3% (inactive) and 85.1% (inactive),-2.25% (active),40.5% (inactive) and 57.5% (inactive),–,53.3% (inactive) and 71.3% (inactive),-70.1% (active) and 73.3% (inactive),97.3% (inactive) and 95.7% (inactive),13% (inactive) and 22.7% (inactive),16.5% (inactive) and 67.3% (inactive),12.2% (inactive) and 81.6% (inactive),56.1% (inactive) and 55.3% (inactive),80.8% (inactive) and 71.9% (inactive),52.4% (inactive) and 67.9% (inactive),80.2% (inactive) and 83.4% (inactive),-43% (active) and -5.63% (active),–
O=[N+]([O-])c1ccccc1/C=N\Nc1ccccc1,75.3% (inactive) and 88.1% (inactive),89.4% (inactive) and 97.8% (inactive),86.5% (inactive) and 78.3% (inactive),90% (inactive) and 90.6% (inactive),91.2% (inactive) and 97.4% (inactive),72.2% (inactive),68.2% (inactive) and 62.3% (inactive),81.4% (inactive) and 81.6% (inactive),86.6% (inactive) and 101% (inactive),94.4% (inactive) and 105% (inactive),97.7% (inactive) and 103% (inactive),37.9% (inactive) and 40.2% (inactive),98.7% (inactive) and 116% (inactive),74.1% (inactive) and 65% (inactive),110% (inactive) and 105% (inactive),78.5% (inactive) and 89.5% (inactive),102% (inactive) and 76.9% (inactive),88.1% (inactive) and 106% (inactive),94.3% (inactive) and 103% (inactive),50.1% (inactive) and 70.9% (inactive)
O=C(Nc1ccc([N+](=O)[O-])cc1Cl)c1cc(Cl)ccc1O,-37.1% (active) and -43.6% (active),-11.4% (active) and -4.59% (active),-0.032% (active) and -21.1% (active),4.95% (active) and 9.98% (active),0.171% (active) and -3.23% (active),-24.7% (active) and -11.7% (active),-34.6% (active) and -12.1% (active),2.95% (active) and 18.5% (inactive),-34.7% (active) and -36.2% (active),-65.9% (active) and -43.8% (active),3.92% (active) and 17.7% (inactive),3.36% (active) and 12.4% (inactive),-8.09% (active) and -27.3% (active),-43.3% (active) and -31.2% (active),-27.4% (active) and -21.6% (active),5.52% (active) and 16.4% (inactive),-56.8% (active) and -57.8% (active),-16.5% (active) and 4.67% (active),-34.2% (active) and 3.09% (active),-24.1% (active) and -34.4% (active)
